Source: PubChem
proKLK7 act: proKLK7 zymogen activators, primary screen, biochemical, fluorescence intensity; AID 652039, 2013; purified proKLK7, EDANS-DABCYL substrate fluorescence; 100% is mature enzyme control, 0% vehicle; activation, % at 7 µM; 370,000 tested, 0.9% active;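 active = activation above the mean of all tested compounds plus 3 SD, computed per campaign excluding outliers beyond control limits, cut at about 13% in these data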
rCAG RNA binder: binders of r(CAG) RNA repeats, primary screen, biochemical, fluorescence | r(CAG) RNA repeat, TO-PRO-1 dye displacement fluorescence | inhibition, % at 3 µM | AID 651821, 2012 | 370,000 tested, 1.3% active;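 active = inhibition above the plate cutoff, the mean of all test compounds on that plate plus 3 SD, cut at about 35% in these data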;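 note: higher means more dye released from RNA so lower well fluorescence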
ADAM10 inh: human ADAM10 inhibitors, primary screen, biochemical, QFRET, HTS. Disintegrin and metalloproteinase domain-containing protein 10 (Homo sapiens), O14672. recombinant ADAM10, EDANS/DABCYL FRET peptide cleavage, 3 h. inhibition, % at 7 µM. 370,000 tested, 0.62% active;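 active = inhibition above a per-campaign cutoff equal to the mean of compounds falling between control-based bounds plus 3 SD, cut at about 20% in these data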
AHR activator: AHR activators, primary screen, cell-based, luminescence, luciferase reporter, human | 320,000 tested, 2.5% active | AHR-responsive luciferase reporter cells | AID 2796, 2010 | Aryl hydrocarbon receptor (Homo sapiens), P35869 | activation, % at 5 µM; in the data active = activation above about 47%
Target sequence (P35869 whole entry, looked up): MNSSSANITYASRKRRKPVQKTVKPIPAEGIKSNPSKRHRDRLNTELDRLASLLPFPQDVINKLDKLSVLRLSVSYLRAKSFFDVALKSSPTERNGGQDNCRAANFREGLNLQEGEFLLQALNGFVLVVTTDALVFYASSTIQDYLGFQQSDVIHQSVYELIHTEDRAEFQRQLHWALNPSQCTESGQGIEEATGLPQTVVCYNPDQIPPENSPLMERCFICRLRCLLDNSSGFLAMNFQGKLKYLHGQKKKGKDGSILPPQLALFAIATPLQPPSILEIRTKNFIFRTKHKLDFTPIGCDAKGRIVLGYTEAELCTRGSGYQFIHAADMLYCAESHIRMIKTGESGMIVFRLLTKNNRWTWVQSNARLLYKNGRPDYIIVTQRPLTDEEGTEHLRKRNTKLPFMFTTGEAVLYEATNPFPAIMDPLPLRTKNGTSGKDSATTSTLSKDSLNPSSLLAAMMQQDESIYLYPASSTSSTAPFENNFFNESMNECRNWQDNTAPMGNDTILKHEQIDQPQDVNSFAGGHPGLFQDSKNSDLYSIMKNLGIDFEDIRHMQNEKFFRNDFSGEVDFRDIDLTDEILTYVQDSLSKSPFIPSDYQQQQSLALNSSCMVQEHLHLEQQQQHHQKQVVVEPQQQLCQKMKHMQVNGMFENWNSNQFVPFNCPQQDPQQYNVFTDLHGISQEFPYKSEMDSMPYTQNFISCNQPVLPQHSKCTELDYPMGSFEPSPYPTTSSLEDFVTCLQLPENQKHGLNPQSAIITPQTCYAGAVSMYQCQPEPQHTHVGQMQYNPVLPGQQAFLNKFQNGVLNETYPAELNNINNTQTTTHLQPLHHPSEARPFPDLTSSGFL
GRIN3A LBD mod: binders of NR3A ligand-binding domain, primary screen, biophysical, differential scanning fluorimetry, uHTS | NR3A LBD differential scanning fluorimetry, Tm shift; 0% = protein alone, 100% = glycine-bound protein | AID 1259313, 2017 | 340,000 tested, 2.5% active | Tm shift relative to glycine control, % at 25 µM | Glutamate receptor ionotropic, NMDA 3A (GRIN3A) ligand-binding domain;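 active = melting temperature shift of at least 10% of the positive control shift, at one fixed dose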
ADAM17 inh: ADAM17 inhibitors, primary screen, biochemical, QFRET | 370,000 tested, 0.83% active | AID 720648, 2013 | Disintegrin and metalloproteinase domain-containing protein 17 (Homo sapiens), P78536 | inhibition, % at 6.95 µM | recombinant ADAM17, EDANS/DABCYL FRET peptide cleavage;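 active = inhibition above the mean of compounds lying between control limits plus 3 SD, set per campaign, cut at about 8.5% in these data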
Numbers stand for hits; – = inactive; · = not tested or not shown. Only some compounds are listed: those with a hit (about 7% of all), similar ones and a draw of the others.

SMILES	proKLK7 act	rCAG RNA binder	ADAM10 inh	AHR activator	GRIN3A LBD mod	ADAM17 inh
CC(C)(C)c1ccc(C(=O)Nc2cc(Cl)ccc2C(=O)O)cc1	·	·	–	·	·	–
C/C(=N\OCc1ccc(C#N)cc1)c1ccccc1	–	–	–	–	–	–
O=C(CN(c1cccc(C(F)(F)F)c1)S(=O)(=O)c1ccc(Cl)c([N+](=O)[O-])c1)NCc1ccc(F)cc1	–	–	20.1	–	–	–
CC(C)=CC(=O)Nc1ccc(Cl)cc1	–	–	–	–	–	–
COc1cccc(NC(=O)CN(C)CC(=O)NCC(=O)Nc2ccc(F)cc2)c1	–	–	–	–	19	–
Cc1cc(Nc2ccc([N+](=O)[O-])cc2)c2ccccc2n1	–	–	–	–	–	–
CCn1nc(C)c(/C=N/NC(=O)Cn2nccc2C)c1C	–	–	–	–	–	–
COCCCN1C(=O)[C@H](CC(=O)N2CCN(C(=O)C3CC3)CC2)[C@]2(C(=O)OC)CCCCC=C12	–	–	–	·	·	–
Cc1cc(C)nc(Nc2nc(C)c3cc4c(cc3n2)OCO4)n1	–	–	–	49	–	–
Cc1ccc(-c2ccc(C(=O)Nc3cccc(F)c3)o2)c2ccccc12	–	–	–	–	17	–
CCOC(=O)COc1cc(-n2c(=S)[nH]c3cc(OC)c(OC)cc3c2=O)c(Cl)cc1Cl	–	–	–	–	12.6	–
Fc1cccc(/C=N/NC(=S)Nc2ccccc2Cl)c1	–	–	–	76	–	–
Cc1cccc(/N=C/c2c(O)[nH]c3ccccc23)n1	–	–	–	64	–	–
COC(=O)C1CN(Cc2cn(Cc3ccc(F)cc3)nn2)CCS(=O)(=O)N1Cc1ccc(OC)cc1 (stereo not drawn)	–	–	–	·	·	–
COc1ccc(C(=O)NC2CC2)cc1OC1CCN(Cc2cc(C)c(C)cc2C)CC1	–	–	–	–	102.5	–
CCn1c2ccccc2c2cc(NC(=O)CC(C)=O)ccc21	–	–	–	57	–	–
Cc1ccc(C(=O)CCC(=O)OCC(=O)N(CC(C)C)c2c(N)n(Cc3ccccc3)c(=O)[nH]c2=O)cc1	–	–	–	–	–	–
Cc1ccc(-c2nnc(SCC(=O)Nc3ccc4c(c3)OCCO4)n2-c2ccc(Cl)cc2)cc1	–	–	–	·	·	–
COc1ccccc1N=Nc1[nH]c2ccc(C)cc2c1O	–	–	–	60	–	–
CCCCn1c(SCC(=O)NCc2ccco2)nc2ccc(N3CCOCC3)cc2c1=O	14.9	–	–	–	–	–
CC1=[N+](CC(=O)c2ccccc2)CCn2cccc21	–	–	–	47	–	–
CCOC(=O)CCCNC(=O)OC1CC2CC1[C@H]1CCCCN1[C@H]2Cc1ccccc1 (stereo partly drawn)	–	–	–	·	·	–
O=C(COc1ccccc1Cl)NCCCNC(=O)c1ccco1	–	–	–	–	–	–
CCCC(=O)Nc1ccc2c(c1)c1ccccc1n2CC	–	–	–	69	–	–
Nc1ncnc2c1ncn2[C@@H]1O[C@H](CNS(=O)(=O)c2cc(S(=O)(=O)c3ccccc3)cs2)[C@@H](O)[C@H]1O	–	–	–	·	15	–
SMILES	proKLK7 act	rCAG RNA binder	ADAM10 inh	AHR activator	GRIN3A LBD mod	ADAM17 inh
Nc1nonc1-n1nnc(C(=O)N/N=C/c2cccnc2)c1-c1cccs1	–	–	–	–	–	–
O=[N+]([O-])c1ccc(OC2OCC(O)C(O)C2O)cc1 (stereo not drawn)	–	–	–	·	·	–
O=S(=O)(CC1NCc2ccccc21)NCc1ccc(F)cc1 (stereo not drawn)	–	–	–	·	·	–
COC(=O)c1cc2c(c3c4cc(F)ccc4n(S(=O)(=O)c4ccc(OC)cc4)c13)C(=O)N(Cc1ccccc1OC)C2	–	–	–	·	·	–
Cc1ccc2c(c1)-c1nc3ccccc3cc1C2=NC1CCCCC1	–	–	–	79	–	–
Cc1cccnc1NS(=O)(=O)c1cccc([N+](=O)[O-])c1	–	–	–	–	–	–
CCCN1CCS(=O)(=O)N(Cc2cn(Cc3ccc(F)cc3)nn2)C(C(=O)OC)C1 (stereo not drawn)	–	–	–	·	·	–
O=S(=O)(CC1NCc2cc(F)ccc21)NCc1ccccc1 (stereo not drawn)	–	–	–	·	·	–
O=C(CSc1nnc(-c2ccc(Cl)cc2)n1Cc1ccco1)c1cccs1	–	–	–	87.3	–	–
O=C(CS(=O)(=O)c1c[nH]c2ccccc12)Nc1ccc(F)cc1	–	–	–	–	13	–
CCCC(=O)NC(c1cccc([N+](=O)[O-])c1)c1ccc2cccnc2c1O (stereo not drawn)	–	–	26.0	·	·	–
O=C(Nc1ccc(-c2noc(COc3ccccc3Cl)n2)cc1)c1ccco1	–	–	–	–	13	–
O=C(Nc1ccccc1)Nc1nnc(CSCc2ccccc2Cl)s1	–	–	–	–	30.3	–
Oc1ccc(N=Nc2n[nH]c(-c3ccc(Cl)cc3)n2)cc1	–	–	–	–	24	–
C/C=C(\C)C(=O)OC(C)(C)[C@@H]1Cc2cc3ccc(=O)oc3cc2O1	–	–	–	–	–	–
CCC(=O)Nc1ccc2ccccc2c1	–	–	–	–	–	–
COc1cc(OC)cc(C(=O)NC(=S)Nc2ccc(NC(=O)c3ccco3)cc2)c1	–	–	–	–	18.5	–
CCC(C(=O)O)n1c(C(F)(F)F)nc2ccccc21 (stereo not drawn)	–	–	–	–	12	–
CC1CCN(c2ccc(C(=O)O)cc2NS(=O)(=O)c2ccccc2[N+](=O)[O-])CC1	–	–	–	·	·	–
COc1cc(NC(=O)c2onc(C)c2Cl)c(OC)cc1Cl	–	–	–	60	–	–
COc1ccc(NC(=O)C2CCN(S(=O)(=O)c3c(C)noc3C)CC2)cc1	–	–	–	–	–	–
O=c1[nH]c(/C=C/c2ccccc2F)nc2ccccc12	–	–	–	·	39	–
COCCCNC(=S)N1CCN(C(=O)C(=O)Nc2ccc(C(=O)OC)cc2)CC1	–	–	–	–	–	–
Cc1cc(C)nc(N2CCCC(C(=O)Nc3ccc4c(c3)OCO4)C2)n1 (stereo not drawn)	–	–	–	49	–	–
